# Screening data deposited in PubChem BioAssay by National Center for Advancing Translational Sciences (NCATS).
# Shown are actives, neighbours in structure and some others; about 10% of the full set was active somewhere.
# BAZ2B block: blocks human BAZ2B; Q9UIF8; Potency, µM (titrated, usually from 114 µM), without a hit: at the top dose activity change, negative = inhibition, hits mostly inhibitors; hit rate 4.4% among 360,000; AlphaScreen BAZ2B-H3K14Ac peptide displacement; further: on the % scale 0 is the no-effect control and ±100 the full control effect; nearly all actives have a fitted effect of over 60% in size
#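 In this displacement format the biotinylated H3(5-23) peptide acetylated at Lys14 serves as ligand at 50 nM, with BAZ2B at 50 nM in PBS pH 7.4 containing 0.01% Tween-20. Donor and acceptor beads are 10 ug/mL final.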
# JMJD2A Tudor: inhibitors of human JMJD2A Tudor domain | O75164 | AlphaScreen JMJD2A-Tudor / H3K4me3 peptide binding | Potency, µM (doses to about 114 µM), without a hit: top-dose activity change, negative = inhibition, most hits filed as inhibitors | hit rate 4.4% among 390,000 | AID 504339; further: on the % scale 0 is the no-effect control and ±100 the full control effect; nearly all actives have a fitted effect of over 50% in size
# GLS inh: inhibitors of human glutaminase (GLS) | O94925 | GLS enzymatic activity, qHTS titration | Potency, µM (series often up to 45.5 µM), for inactives: top-dose activity change, negative = inhibition, most hits filed as inhibitors | hit rate 0.21% among 410,000; further: on the % scale 0 is the no-effect control and ±100 the full control effect
#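 Compounds were pin-transferred onto hKGA, after which L-glutamine (1 mM solution) and a detection mix of glutamate oxidase, HRP and Amplex Red were added. Initial and 30 min RT fluorescence reads were collected.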
# L3MBTL1 block: L3MBTL1 (human) inhibition; Q9Y468; AlphaScreen L3MBTL1–H3K9me1 peptide binding; Potency, µM (top dose mostly 57.1 µM), inactives show top-dose activity, negative = inhibition, actives largely listed as inhibitors; hit rate 0.66% among 230,000; AID 485360; further: on the % scale 0 is the no-effect control and ±100 the full control effect; nearly all actives have a fitted effect of over 60% in size
#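 L3MBTL1 50 nM + b-AHA-H3(1-15)K9me1 75 nM, 30 min RT; compound added, 30 min RT; streptavidin donor/Ni-chelate acceptor beads 10 ug/mL each final, 30 min RT dark; AlphaScreen read.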
# G9a block: blocks human histone lysine methyltransferase G9a; Potency, µM (series often up to 102 µM), for the others: at the highest dose activity, negative = inhibition, hits mostly inhibitors; AID 504332; hit rate 8.8% among 350,000; G9a H3K9 monomethylation, AlphaScreen, 2 h; Q96KQ7; further: on the % scale 0 is the no-effect control and ±100 the full control effect; nearly all actives have a fitted effect of over 75% in size
# Target sequence (Q96KQ7 913-1193 limits assumed): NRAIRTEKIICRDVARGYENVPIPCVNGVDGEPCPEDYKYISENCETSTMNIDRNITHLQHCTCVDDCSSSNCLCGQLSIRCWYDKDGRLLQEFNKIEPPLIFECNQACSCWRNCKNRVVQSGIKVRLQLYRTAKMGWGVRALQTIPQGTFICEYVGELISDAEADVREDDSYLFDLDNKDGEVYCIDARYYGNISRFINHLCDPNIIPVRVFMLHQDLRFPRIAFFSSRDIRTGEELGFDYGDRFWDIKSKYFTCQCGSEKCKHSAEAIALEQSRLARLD
#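 Quantitative HTS format: methyltransferase activity on a biotin-tagged H3K9 peptide is measured by AlphaScreen, using a rabbit anti-monomethyl-H3K9 antibody with streptavidin donor and anti-IgG acceptor beads. Final levels are 20 nM enzyme, 500 nM peptide, 20 uM SAM; 2 h RT.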
# HP1b binding inh: blocks HP1-beta chromodomain binding to methylated histone tails; P83916; AlphaScreen HP1-beta / biotin-H3K9me3 peptide binding; Potency, µM (titrated, usually from 114 µM), inactives show at the highest dose activity change, negative = inhibition, actives largely listed as inhibitors; hit rate 0.56% among 390,000; AID 540317; further: nearly all actives have a fitted effect of over 70% in size
# Target sequence (P83916 whole entry, looked up): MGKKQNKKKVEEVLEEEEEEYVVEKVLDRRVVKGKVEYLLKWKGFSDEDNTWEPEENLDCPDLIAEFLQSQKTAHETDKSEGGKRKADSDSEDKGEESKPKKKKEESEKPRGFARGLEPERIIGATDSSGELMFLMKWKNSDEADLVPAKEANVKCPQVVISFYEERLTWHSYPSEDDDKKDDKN
#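 Compound inhibition of the preformed complex between 50 nM HP1-beta and 50 nM biotinylated H3K9me3 peptide was read by AlphaScreen. Buffer was PBS pH 7.4 with 0.01% Tween-20. Incubations ran 30 min at room temperature, with 10 ug/mL donor/acceptor beads.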
# Starred values were filed as active, the others as inactive; ? = inconclusive; nt = no result given; [ ] = remark or other dose. The call rests on the fitted dose curve; in most records, active means well fitted curve in the direction sought with a large enough effect; inconclusive means small, poorly fitted or top-dose-only effect, or another doubt; inactive means no such curve, though single readings can be large; an effect the other way counts as inactive or inconclusive. Potency means the concentration at half of the fitted maximal effect.
SMILES,BAZ2B block,JMJD2A Tudor,GLS inh,L3MBTL1 block,G9a block,HP1b binding inh
O=C(COc1ccc([N+](=O)[O-])cc1)NNC(=S)NC(=O)c1ccc(Br)cc1,2%,50µM*,38%,44%,2.8µM*,?
Nn1c(C2COc3ccccc3O2)n[nH]c1=S (stereo not given),?,8.9µM*,5%,-9%,2.8µM*,-17%
Cc1ccc2nc(COc3ccccc3NC(=O)c3ccc(F)cc3)cc(=O)n2c1,3%,-12%,6%,nt,5%[59 µM],18%[57 µM]
C/C(=N\Nc1cccc(C(F)(F)F)c1)c1ccc(O)cc1,?,45µM*,?,-16%,8.9µM*,?
Cc1ccc(-c2csc(N/N=C/C=C/c3ccccc3)n2)cc1,-34%[57.1 µM],-13%,16%,-9%,-10%,-11%
Cc1ccc(C)c(N2C(=N)S/C(=C\c3ccc(-c4ccccc4C(=O)O)o3)C2=O)c1,20µM*,32µM*,0%,?,2.2µM*,-38%
CC(=O)Nc1ccc(S(=O)(=O)N2CCN(S(=O)(=O)c3c(F)cccc3F)CC2)cc1,nt,-12%,nt,nt,nt,nt
COc1cc(C#Cc2c(-c3cncn3C)n(C)c3ccc(-c4ccc(OC)nc4)cc23)cc(OC)c1,40µM*,14µM*,2%,?,-2%[0.501 µM],-11%
CN(C)c1ccc(/C=[N+](\[O-])C(C)(C)/C=N/O)cc1,-4%,50µM*,46%,-4%,?,20%
C[N+]1(CC(O)COCC2COc3ccccc3O2)CCOCC1 (stereo not given),-19%,-11%,2%,nt,35µM*,22%
O=C(CCNC(=O)c1ccc(Br)cc1)Nc1ccccc1N1CCCCC1,-2%,-7%,-1%,2%,56µM*,16%
CCOC(=O)c1c(NC(=O)C2C3C=CC(C3)C2(C)C(=O)O)sc2c1CCCC2 (stereo not given),56µM*,-34%,2%,-15%,-15%[59 µM],4%
COc1ccc(/C=N/n2c(C)nc3ccccc3c2=O)cc1OC,2%,-19%,11%,nt,44%,8%
COc1ccccc1-n1nnnc1SCC(=O)NC1CC1,-1%,-14%,?,13%,9%,28%
Cc1ccccc1Nc1nc(N)c(C(=O)c2ccccc2Cl)s1,32µM*,56µM*,-6%,nt,-49%[59 µM],-25%
CCOC(=O)c1cc(S(=O)(=O)Nc2ccc(OC(F)(F)F)cc2)[nH]n1,50µM*,?,8%,nt,3.2µM*,2%[57 µM]
CC(=O)c1cccc(NC(=O)c2nc(-c3ccccc3)oc2C)c1,-34%,-11%,1%,nt,-9%[59 µM],18%
CCCNC(=S)Nc1ccc2nc(-c3ccccn3)c(-c3ccccn3)nc2c1,0%,-11%,5%,-4%,13µM*,42%
O=[N+]([O-])c1ccc(/C=N/Nc2nc(N3CCCCCC3)nc(N3CCCCCC3)n2)o1,?,?,-5%,-21%,10µM*,-25%
Cc1ccc(C(=O)c2cn(Cc3cc(C)ccc3C)c3nc(C)ccc3c2=O)cc1,-12%,-28%,-3%,nt,-33%[59 µM],1%
O=[N+]([O-])c1ccc2c(c1)N([O-])C1(CCCCC1)[N+]2=O,40µM*,?,3%,-3%,nt,?
CC(=O)OC[C@H]1O[C@@H](O/N=C(\C)CCN2CCCCc3nc(C)c(C)cc32)[C@H](OC(C)=O)[C@@H](OC(C)=O)[C@@H]1OC(C)=O,-21%,nt,nt,-1%,?,nt
COC(=O)c1ccc(Oc2cc(C)nc(Cl)n2)cc1,-23%,-5%,-6%,3%,19%,42%
O=C(NCc1ccccc1Cl)c1ccc(NC(=O)N2CCSc3ccccc32)cc1,-3%,-14%,-2%,nt,12%[59 µM],19%
O=c1cc(O)c2sc(Nc3ccc(F)c(Cl)c3)nc2[nH]1,-32%,-14%,?,nt,28µM*,5%
SMILES,BAZ2B block,JMJD2A Tudor,GLS inh,L3MBTL1 block,G9a block,HP1b binding inh
COc1ccc(-c2noc(-c3ccc(N4CCN(c5ccccc5OC)CC4)c([N+](=O)[O-])c3)n2)cc1,0%,-17%,1%,nt,-8%[59 µM],7%
Cc1ccc(NC(=O)c2ccc(-c3cccc(Cl)c3C)o2)cc1,-24%,20%,-5%,nt,-1%[59 µM],45%
O=c1[nH]c2cc3c(cc2cc1CN(CCc1ccccc1)Cc1nnnn1C1CCCC1)OCCO3,-18%,nt,nt,7%,16µM*,nt
COC(=O)c1c(N)n(-c2ccc(N3CCOCC3)cc2)c2nc3ccccc3nc12,?,nt,nt,-10%,10µM*,nt
COc1ccc(/C=C(\CC(=O)O)c2nc3ccccc3s2)cc1O,-12%,-23%,?,nt,11%,21%
COc1ccc(OC)c(CNC(=O)c2nn(-c3ccc(OC)c(Cl)c3)c(=O)c3c2c2ccccc2n3C)c1,nt,-19%,-2%,nt,20%[59 µM],67%
Cc1ccc(CSCC(=O)Nc2ccc(N3CCOCC3)cc2N2CCOCC2)cc1,-6%,-18%,9%,6%,28µM*,7%
Cc1csc(C(C)N(C)C(=O)c2ccc(OC3CCN(Cc4ccccn4)CC3)cc2)n1 (stereo not given),?,-24%,0%,nt,71µM*,8%
